Data from the supplement of paper PMC11732987, “Enantioselective OTUD7B fragment discovery through chemoproteomics screening and high-throughput optimisation” (Communications Chemistry, 2025).
Unmarked numbers belong to inactive results.

Each molecule was assayed against USP14 (UniProt P54578) (assay: log2 ratio of Biotin-Ahx-Ub-VS probe labelling (fragment/DMSO); higher = less target engagement (more negative = stronger competition), active = hit call of the paper (q ≤ 0.05, log2 ratio ≤ -1)). Settings: compound concentration: 200 uM; treatment time: 3 h.
Sequence of USP14 (P54578 whole entry, the tested form may be a part): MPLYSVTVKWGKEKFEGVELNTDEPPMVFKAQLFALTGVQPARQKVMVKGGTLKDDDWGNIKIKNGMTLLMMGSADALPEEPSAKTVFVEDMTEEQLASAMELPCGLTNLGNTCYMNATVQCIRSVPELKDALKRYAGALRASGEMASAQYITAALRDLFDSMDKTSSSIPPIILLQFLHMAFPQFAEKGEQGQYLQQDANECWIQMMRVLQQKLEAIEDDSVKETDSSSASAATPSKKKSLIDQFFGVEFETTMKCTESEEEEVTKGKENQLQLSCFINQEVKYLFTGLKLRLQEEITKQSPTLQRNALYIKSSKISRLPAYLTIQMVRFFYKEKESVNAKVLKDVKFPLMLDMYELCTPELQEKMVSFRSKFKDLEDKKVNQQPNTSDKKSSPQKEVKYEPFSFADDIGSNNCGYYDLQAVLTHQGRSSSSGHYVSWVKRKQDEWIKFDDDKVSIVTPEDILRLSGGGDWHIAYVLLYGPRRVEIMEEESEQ
Description: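 Competitive ABPP in HEK293T cell lysate. Lysates were treated with each chloroacetamide fragment at 200 µM for 3 h, then with Biotin-Ahx-Ub-VS (0.5 µM, 1 h), NeutrAvidin-enriched and analysed by diaPASEF LC-MS/MS. Protein LFQ was median-normalised; average log2 ratio is fragment/DMSO from an unpaired t-test (n=3 treated, n=44 DMSO). Hits: q ≤ 0.05, log2 ratio ≤ -1, unique peptides ≥ 2.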

Row | Structure (SMILES) | log2 ratio of Biotin-Ahx-Ub-VS probe labelling
1 | C/C(=C\CNC(=O)CCl)c1cnn(C)c1.Cl | -0.247
2 | Cc1cccn2cc(CCNC(=O)CCl)nc12.Cl | -0.461
3 | O=C(CCl)Nc1cc(Cl)ccc1-n1cncn1 | -1.09 (active)
4 | Cl.O=C(CCl)NCCc1ncc(F)cc1F | -0.31
5 | CS(=O)(=O)N1CCCN(C(=O)CCl)CC1 | 0.105
6 | Cl.O=C(CCl)N1CCn2cncc2C1 | -0.259
7 | Cl.O=C(CCl)N1CCC(n2nc3ccccc3n2)CC1 | -0.545
8 | Cc1c(C#N)c(NC(=O)CCl)n(Cc2ccco2)c1C | -0.314
9 | O=C(CCl)N1CC=C(c2c[nH]c3ccccc23)CC1 | -0.573
10 | COc1ccccc1C(C)NC(=O)CCl (stereo not given) | -0.458
11 | Cl.O=C(CCl)N1CCc2ncncc2C1 | -0.0964
12 | CC1CN(c2ccc(NC(=O)CCl)cc2)CC(C)O1 (stereo not given) | -0.0454
13 | O=C(CCl)Nc1cccc(NC(=O)c2ccccc2)c1 | 0.235
14 | Cc1cc(C2CCCN2C(=O)CCl)nn1C.Cl (stereo not given) | -0.361
15 | O=C(CCl)NC1CCC(C(F)(F)F)CC1 (stereo not given) | -0.454
16 | Cc1n[nH]c2c1CN(C(=O)CCl)CC2 | -0.903
17 | Cc1ccn2cc(CNC(=O)CCl)nc2c1.Cl | 0.000672
18 | NS(=O)(=O)c1ccc(Cl)c(NC(=O)CCl)c1 | -0.356
19 | O=C(CCl)NC1(c2ccc3c(c2)OCCO3)CCCC1 | -0.293
20 | CC(=O)Nc1ccc(NC(=O)CCl)cc1 | 0.0669

Row | Structure (SMILES) | log2 ratio of Biotin-Ahx-Ub-VS probe labelling
21 | Cl.O=C(CN1CCN(C(=O)CCl)CC1)Nc1ccc(F)cc1 | -0.0648
22 | Cc1ncsc1CCNC(=O)CCl | 0.518
23 | O=C(CCl)NCCc1cccc2ccccc12 | 0.0871
24 | Cl.O=C(CCl)N1CCC(Cc2nccs2)C1 (stereo not given) | -0.2
25 | O=C(CCl)N1CCN(C(=O)Nc2ccccc2)CC1 | 0.127
26 | Cl.O=C(CCl)NCc1ccnc(Oc2ccccc2F)c1 | -0.153
27 | Cl.O=C(CCl)N1CCCC(c2ncc[nH]2)C1 (stereo not given) | -0.141
28 | Cl.Cn1ncc2c1CCCC2NC(=O)CCl (stereo not given) | -0.227
29 | N#Cc1ccc(CNC(=O)CCl)cc1 | -0.177
30 | O=C(CCl)NC(Cn1ccccc1=O)c1ccccc1 (stereo not given) | -0.174
31 | O=C(CCl)N1CCN2C(=O)CCC2C1 (stereo not given) | 0.0904
32 | Cc1cccc(NC(=O)[C@@H]2CCCN2C(=O)CCl)n1 | -0.519
33 | CS(=O)(=O)c1ccc(NC(=O)CCl)cc1 | 0.0136
34 | CC(NC(=O)CCl)c1cccc(Cl)c1 (stereo not given) | -0.42
35 | Cc1nc(-c2cccc(NC(=O)CCl)c2)cs1 | -0.378
36 | Cc1n[nH]c(=O)c2c(NC(=O)CCl)oc(C)c12 | 0.0281
37 | O=C(CCl)N[C@H]1CCS(=O)(=O)c2ccccc21 | -0.0969
38 | O=C(CCl)NCCC1=CCCCC1 | 0.0195
39 | Cc1cc(CC(C)NC(=O)CCl)n[nH]1 (stereo not given) | -0.00618
40 | Cc1noc(N2CCN(C(=O)CCl)CC2)n1.Cl | 0.347
